hERG WT inh: KCNH2 (human, wildtype) channel inhibition. activity change, % at 1.84 µM. AID 720551. U2OS, BacMam KCNH2, thallium flux FluxOr; active compounds read low. Q12809. hit rate 0.37% among 340,000;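 active = maximum activity change below -70%; inconclusive = maximum activity change between -70% and -50%; inactive = maximum activity change above -50%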; note: % is set by controls: 0 for no effect and ±100 for the full control effect
Target sequence (Q12809 whole entry, looked up): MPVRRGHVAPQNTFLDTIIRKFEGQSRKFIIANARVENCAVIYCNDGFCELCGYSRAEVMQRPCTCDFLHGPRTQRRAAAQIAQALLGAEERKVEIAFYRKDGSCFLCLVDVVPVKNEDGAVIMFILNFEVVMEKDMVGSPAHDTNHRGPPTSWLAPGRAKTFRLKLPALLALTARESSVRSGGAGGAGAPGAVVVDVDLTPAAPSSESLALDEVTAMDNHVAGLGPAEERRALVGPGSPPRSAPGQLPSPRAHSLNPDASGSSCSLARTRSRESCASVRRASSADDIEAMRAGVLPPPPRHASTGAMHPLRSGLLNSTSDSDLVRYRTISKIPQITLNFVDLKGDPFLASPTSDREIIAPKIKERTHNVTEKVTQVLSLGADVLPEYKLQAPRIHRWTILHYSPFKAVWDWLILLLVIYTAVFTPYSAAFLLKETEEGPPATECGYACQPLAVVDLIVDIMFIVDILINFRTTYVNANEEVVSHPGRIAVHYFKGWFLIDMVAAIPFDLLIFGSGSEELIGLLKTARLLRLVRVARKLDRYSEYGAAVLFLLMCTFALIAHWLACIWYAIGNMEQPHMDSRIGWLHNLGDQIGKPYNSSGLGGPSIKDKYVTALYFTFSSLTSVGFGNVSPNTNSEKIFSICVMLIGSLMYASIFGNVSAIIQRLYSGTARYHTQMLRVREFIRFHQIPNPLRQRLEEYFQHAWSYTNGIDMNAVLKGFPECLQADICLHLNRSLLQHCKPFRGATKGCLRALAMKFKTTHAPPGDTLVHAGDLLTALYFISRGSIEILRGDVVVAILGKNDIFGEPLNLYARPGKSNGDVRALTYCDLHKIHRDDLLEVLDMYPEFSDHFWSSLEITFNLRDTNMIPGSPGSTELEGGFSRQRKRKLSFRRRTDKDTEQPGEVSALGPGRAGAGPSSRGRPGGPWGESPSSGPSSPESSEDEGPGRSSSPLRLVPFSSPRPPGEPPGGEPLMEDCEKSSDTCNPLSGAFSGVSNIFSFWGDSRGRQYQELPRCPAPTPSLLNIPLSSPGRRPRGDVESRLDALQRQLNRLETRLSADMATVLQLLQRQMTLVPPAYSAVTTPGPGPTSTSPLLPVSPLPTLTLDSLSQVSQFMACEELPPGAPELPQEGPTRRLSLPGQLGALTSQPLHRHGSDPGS
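U2OS cells transduced with wild-type KCNH2 virus are loaded with FluxOr dye for 45 min, and thallium flux is measured in kinetic reads before and after stimulation buffer. Rate constants are normalized to DMSO controls.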
TRPV1 ag: activates the human vanilloid receptor TRPV1; TRPV1-expressing cells, Fluo-8 calcium influx, agonist mode; activation, % at 8.33 µM; hit rate 0.19% among 320,000; Q8NER1; AID 540275; in the data active = activation above about 80%; inconclusive = between about 30% and that limit; note: 0% is about no effect
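Cells expressing TRPV1 were dye-loaded with Fluo-8 and read kinetically: 10 s baseline, 3 min after compound (agonist portion), then 2 min after EC20 capsaicin (allosteric enhancer portion). Calcium-bound dye fluorescence at 480/520 nm.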
TRPV1 PAM: human TRPV1 potentiation. TRPV1-expressing cells, Fluo-8 calcium influx, capsaicin EC20 potentiation. potentiation, % at 8.33 µM. AID 540277. hit rate 0.02% among 320,000; in the data active = potentiation above about 80%; inconclusive = between about 30% and that limit; note: 0% is about no effect
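TRPV1-expressing cells were cultured overnight at 35.5C and loaded with Fluo-8 calcium dye for 40 to 90 min at room temperature. After a 10 s baseline, compound was added and calcium influx was read kinetically for 3 min (ex 480/em 520 nm).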
KCNH2 3.1 block: KCNH2 3.1 (human) potassium channel inhibition. U2OS KCNH2 3.1, thallium flux FluxOr; active compounds read low. activity change, % (tested at about 1.8 µM). hit rate 0.95% among 340,000. AID 720553;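 active = maximum activity change below -70%; inconclusive = maximum activity change from -70% to -50%; inactive = maximum activity change above -50%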;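 note: thallium influx rate constant from kinetic fluorescence after stimulation buffer; % is set by controls: 0 for no effect and ±100 for the full control effect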
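Steps: virus added to U2OS suspension (4 h, RT, dark); medium with 10% FBS added, cells plated, 37 C overnight; FluxOr/Red40 loading buffer 45 min RT; stimulation buffer, 2 min kinetic read; rate constant normalized.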
* = called active by the depositor; ? = inconclusive; nt = not tested or not shown. Shown are actives, neighbours in structure and some others; about 1.2% of the full set was active somewhere.

SMILES	hERG WT inh	TRPV1 ag	TRPV1 PAM	KCNH2 3.1 block
C[C@@H]1CCCCO[C@H](CN(C)Cc2ccc(C(=O)O)cc2)[C@H](C)CN([C@@H](C)CO)C(=O)c2cc(NC(=O)Nc3ccc(C(F)(F)F)cc3)ccc2O1	-2.4	nt	nt	37.3
Cc1occc1C(=O)N(C)CC1CCCN(CCc2ccccc2F)C1 (stereo not drawn)	17.6	-4.8	14.1	-7.5
C[C@@H]1CN([C@@H](C)CO)C(=O)c2cc(NC(=O)C3CC3)ccc2O[C@@H]1CN(C)C(=O)NC1CCCCC1	-2.7	nt	nt	-100.1*
CCOc1cc(S(=O)(=O)N2CCN(Cc3ccccc3)CC2)ccc1Br	-9.9	1.7	-4.4	-81.6*
COc1cccc(NC(=O)c2cc3ccccc3oc2=O)c1	-75.8*	0.2	-8.2	-12.1
Cn1c(/C(C#N)=N/O)nc2ccccc21	-2.3	-1.2	2.4	-14.5
CCOC(=O)COc1ccc2c(C)cc(=O)oc2c1C(=O)c1ccccc1	-0.5	2.3	4.1	-5.6
CSc1nc2ccccc2n1Cc1c(Cl)cccc1Cl	-19.6	9.3	1.2	-186.2*
O=C(NCCN1CCN(Cc2ccc([N+](=O)[O-])cc2)CC1)C(=O)Nc1ccccc1	?	-2.8	3.8	-81.8*
CCOC(=O)c1c(NC(=O)COC(=O)c2ccccn2)sc(C)c1C	0.8	-2.7	0.2	-9.8
CCOc1cc(N2CCOCC2)c(OCC)cc1NC(=O)COC(=O)CCOc1cc(C)ccc1C	-2.6	4.4	3.4	-7.1
COc1ccc(C(=O)N/N=C\C(C)=C\c2ccccc2)cc1OC	1.7	nt	nt	-98.4*
CCOP(=O)(OCC)C(Nc1ccc(F)cc1)c1ccccc1 (stereo not drawn)	0.9	7.5	1.4	4.9
COc1ccc(C(=O)N2CCC3(CC2)NCCc2[nH]cnc23)cc1	nt	3.3	1.9	-83.9*
COc1ccc(CN(C)CCCn2cnc3c(OC)ncnc32)cc1OC	9.3	nt	nt	15.1
COc1ccc(Nc2nc(N)nc(CN3CCC(Cc4ccccc4)CC3)n2)cc1	-40.6	2.2	0.8	-116.0*
CCc1ccc2c(CN3CCN(Cc4ccccc4)CC3)cc(=O)oc2c1	-141.5*	1.4	2.0	-119.8*
CCOc1ccc(S(=O)(=O)Nc2ncn[nH]2)cc1	-14.4	-3.1	-3.9	1.1
Cc1c(C(=O)NCCSCc2ccccc2)cccc1[N+](=O)[O-]	4.2	?	-6.5	-76.8*
COc1ccc(Cl)cc1C(=O)Nc1ccccc1N1CCN(C(=O)C(C)C)CC1	-90.1*	4.3	7.1	-9.9
Cc1ccc(/C=N/Nc2nc(N3CCCCC3)nc(N3CCCCC3)n2)o1	-2.8	84.9*	2.5	5.1
COc1ccc(C[C@H]2CN3C(=NC[C@@H]3Cc3ccc(O)cc3)N2C[C@H](C)NC(=O)c2ccc(C)c(Br)c2)cc1	-163.5*	-0.5	-9.3	-17.0
C[C@H](CO)N1C[C@H](C)[C@@H](CN(C)S(=O)(=O)c2ccc(F)cc2)Oc2c(NS(=O)(=O)c3ccc(F)cc3)cccc2C1=O	-31.1	nt	nt	23.6
O=C(Nc1ccccc1)N1CCCN(c2nccc(C(F)(F)F)n2)CC1	-5.6	87.1*	-4.3	0.9
NS(=O)(=O)c1ccc(CCNC(=O)CNC(=O)c2ccc(Br)o2)cc1	-1.5	1.9	-1.1	4.6
SMILES	hERG WT inh	TRPV1 ag	TRPV1 PAM	KCNH2 3.1 block
O=C(NC1CC1(c1ccccc1)c1ccccc1)c1ccccc1 (stereo not drawn)	20.7	nt	nt	nt
CC1C/C(=C/c2cccn2C)C(=O)/C(=C/c2cccn2C)C1 (stereo not drawn)	10.4	100.2*	-3.0	0.4
CCCc1ccc(S(=O)(=O)N2CCN(C(=O)CN3C(=O)NC(C)(C4CC4)C3=O)CC2)cc1 (stereo not drawn)	-2.5	nt	nt	-3.9
CC1=C(C(=O)N2CCOCC2)CC(CC(=O)NC2CCCCC2)C(=O)N1Cc1ccccc1 (stereo not drawn)	-12.5	nt	nt	3.4
O=C(COC(=O)/C=C/c1ccc(OC(F)F)cc1)Nc1ccc(S(=O)(=O)N2CCCC2)cc1	-3.8	-0.6	12.5	-47.9
O=S(=O)(Nc1cc(Br)cc2cccnc12)c1cccc2ccccc12	nt	1.2	9.2	nt
CC1(C)CC(=O)C2=C(C1)N(c1ccc(F)cc1)C(=O)C2(O)C(F)(F)F (stereo not drawn)	7.3	-1.6	23.9	-119.6*
CC1Cc2ccccc2N1C(=O)Cn1cc(C(F)(F)F)ccc1=O (stereo not drawn)	-5.2	nt	nt	-0.5
CN=C1N[C@H](c2ccccc2)N(c2ccccc2)S1	nt	2.3	10.2	nt
Cc1ccc2nc(CCCc3nc4ccc(C)cc4[nH]3)[nH]c2c1	13.5	1.5	4.9	-78.8*
COc1ccc(N2CCN(CC(O)COC(c3ccc(F)cc3)c3ccc(F)cc3)CC2)cc1 (stereo not drawn)	-82.3*	-3.3	26.2	-119.3*
Cc1cc(C)nc(N2CCC(C(=O)Nc3ccc4c(c3)OCO4)CC2)n1	5.5	13.3	-10.7	12.6
COc1cccc(CNC(=O)c2ccc(CS(=O)Cc3ccccc3Cl)o2)c1 (stereo not drawn)	-6.5	nt	nt	-81.2*
CCOc1ccc2[nH]c(=O)c(CN(CCO)C(=O)c3ccc(Br)cc3)cc2c1	-5.7	3.2	21.1	-139.6*
COC(=O)c1sccc1NC(=S)N(C)C1CCCCC1	3.0	13.1	-2.9	12.5
Cc1cccc(/C(N)=N/OC(=O)c2ccc3c(c2)OCO3)c1	-104.7*	4.0	-2.2	-5.0
Nc1ccc(C(=O)Nc2ccc(Nc3ccncc3)cc2)c([N+](=O)[O-])c1	-4.7	nt	nt	15.0
Cc1ccc([N+](=O)[O-])cc1S(=O)(=O)Nc1cccc(S(=O)(=O)NC2=NCCC2)c1	-4.5	nt	nt	0.6
O=C(CCc1nc(-c2ccccc2)no1)NCCc1ccccc1	-0.6	7.0	4.2	-90.1*
CC(C)C(=O)Nc1nnc(SCC(=O)NCC2CCCO2)s1 (stereo not drawn)	-5.9	-6.3	5.8	-84.9*
CC(C)(C)c1ccc2c(c1)OC(C(=O)N/N=C\c1ccncc1)CO2 (stereo not drawn)	10.5	109.1*	-5.3	-33.0
CCc1ccc(NC(=O)COC(=O)CCc2nc3cc(S(=O)(=O)N(CC)CC)ccc3n2C)cc1	-2.6	-2.0	6.9	-42.9
OCC1OC(c2ccccc2)OC2COC(c3ccccc3)OC12 (stereo not drawn)	3.5	nt	nt	15.3
COc1ccc(S(=O)Cc2ccc(C(=O)NCc3cccc(OC)c3)o2)cc1 (stereo not drawn)	-1.1	-0.3	0.4	11.0
C[C@@H]1CN([C@H](C)CO)C(=O)CCCn2nncc2CO[C@@H]1CN(C)C(=O)Nc1cccc2ccccc12	-77.3*	nt	nt	11.1
CC(Nc1ccc(Br)cn1)c1cc(Cl)ccc1O (stereo not drawn)	-31.3	0.8	14.6	-72.1*
COc1ccccc1C1NC(=O)NC(C)=C1C(=O)OCC1CCCCC1 (stereo not drawn)	4.7	nt	nt	-1.5
CC1CCN(C2=NC(=O)/C(=C/c3ccccc3F)S2)CC1	10.8	88.2*	-4.0	-3.9
O=[N+]([O-])c1ccc2c(c1)C(O)n1ncnc1S2 (stereo not drawn)	-9.8	-0.7	-0.2	-83.8*
Cc1ccc(SCC(=O)OCc2csc(CC(=O)Nc3ccccc3C)n2)cc1C	0.3	-3.4	2.5	2.1

Screens from PubChem BioAssay.
